Data reported in the supplement of paper PMC7156485.
± gives the standard deviation of the averaged measurements.

Key:
Conditions in all cases: concentration: 10 µM; 24 h
HCC1569 [1] = experiment: cell number relative to DMSO (% of DMSO); higher = more cells (less growth inhibition / toxicity)
Summary of the method: (§1)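 Compounds were applied at 10 µM for 24 h at 37 °C, in triplicate, to HCC1569 and TDF cells. The cells were then fixed and stained for H1.0, and nuclei were counterstained with DAPI. Nuclear H1.0 intensity or cell number is reported relative to the plate control as a percent, taking the median of replicates. Smoothing for positional effects was applied to HCC1569 values only.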

TDF [2] = experiment: as above
Summary of the method: as §1

TDF [3] = experiment: H1.0 immunofluorescence intensity relative to DMSO (% of DMSO); higher = stronger H1.0 induction, active = 120 or more
Summary of the method: as §1

HCC1569 [4] = experiment: H1.0 immunofluorescence intensity relative to DMSO (% of DMSO); higher = stronger H1.0 induction, active = 140 or more
Summary of the method: as §1
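Throughout, for H1.0 immunofluorescence intensity relative to DMSO: TDF is a line of transformed human dermal fibroblasts of mesenchymal origin.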
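Throughout, for cell number relative to DMSO: TDF denotes transformed human dermal fibroblasts of mesenchymal origin.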

SMILES | cell number (HCC1569 [1]) | cell number (TDF [2]) | H1.0 immunofluorescence intensity (TDF [3]) | H1.0 immunofluorescence intensity (HCC1569 [4])
Clc1ccc(COC(Cn2ccnc2)c2ccc(Cl)cc2Cl)c(Cl)c1 (configuration not stated) [Miconazole] | 96.8 | 110 | 101 (inactive) | 114 (inactive)
CCN(CCO)CCCC(C)Nc1ccnc2cc(Cl)ccc12.O=S(=O)(O)O (configuration not stated) | 99 | 91.2 | 102 (inactive) | 95.7 (inactive)
CC(=O)OC1CCC2(C)C(C1)C(OC(C)=O)CC1C2CC2C3CN4CC(C)CCC4C(C)C3CCC21O (configuration not stated) [Diacetylkorseveriline] | 101 | 109 | 96.2 (inactive) | 95.1 (inactive)
CCCCS(=N)(=O)CCC(N)C(=O)O [L-Buthionine-sulfoximine] | 102 | 96.6 | 97.4 (inactive) | 95.6 (inactive)
CC(C)C[C@@H](C(=O)O)c1cc(-c2ccc(C(F)(F)F)cc2)cc(-c2ccc(C(F)(F)F)cc2)c1 | 98.7 | 92.4 | 93.7 (inactive) | 115 (inactive)
NCC(O)(CS(=O)(=O)O)c1ccc(Cl)cc1 (configuration not stated) [2-Hydroxysaclofen] | 101 | 94.6 | 97.7 (inactive) | 93.4 (inactive)
COC1=C(OC)C(=O)C(CCCCCCCCCCO)=C(C)C1=O [Idebenone] | 101.26 ± 0.079 | 96.02 ± 0.62 | 101 (inactive) | 102 (inactive)
O=C1Nc2ccc(Cl)cc2C1=Cc1cc(Cl)c(O)c(Cl)c1 [PKR Inhibitor, Negative Control] | 101 | 98.8 | 95.1 (inactive) | 128 (inactive)
Cl.NC(N)=NC(=O)Cc1c(Cl)cccc1Cl [Guanfacine.HCl] | 101 | 82.4 | 102 (inactive) | 107 (inactive)
CSc1ccc2c(c1)N(CCC1CCCCN1C)c1ccccc1S2.Cl (configuration not stated) [Thioridazine hydrochloride] | 86.6 | 90.6 | 110 (inactive) | 155 (active)
CN1CCc2cc3c(cc2C(=O)Cc2ccc4c(c2C1)OCO4)OCO3 [Protopine] | 99.4 | 108 | 97.6 (inactive) | 92.4 (inactive)
CCC(C)(C)c1ccc(CC(C)CN2CC(C)OC(C)C2)cc1 (configuration not stated) [Amorolfine] | 94.1 | 98.9 | 94.6 (inactive) | 110 (inactive)
CCC(CCC(C)C1CCC2C3CC=C4CC(O)CCC4(C)C3CCC12C)C(C)C (configuration not stated) | 99.8 | 92.5 | 105 (inactive) | 90.6 (inactive)
CC(C)c1ccc2c(c1)c(SC(C)(C)C)c(CC(C)(C)C(=O)[O-])n2Cc1ccc(Cl)cc1.[Na+] | 102 | 108 | 91.8 (inactive) | 91.2 (inactive)
CCCCc1nc(Cl)c(CO)n1Cc1ccc(-c2ccccc2-c2nnn[n-]2)cc1.[K+] [Losartan potassium] | 102 | 90.1 | 98.1 (inactive) | 102 (inactive)
COc1c(C)c2c(c(O)c1CC=C(C)CCC(=O)O)C(=O)OC2 [Mycophenolic Acid] | 78.3 ± 3.8 | 63.3 ± 4.9 | 104 (inactive) | 116 (inactive)
S=c1ccss1 [1,2-Dithiole-3-thione] | 101 | 103 | 89.6 (inactive) | 99.4 (inactive)
COc1cc2nc(N3CCN(C(=O)c4ccco4)CC3)nc(N)c2cc1OC.Cl [Prazosin hydrochloride] | 91.9 | 99.8 | 93.6 (inactive) | 106 (inactive)
